# Screening results as filed in PubChem.
# Pf growth 48h = Primary qHTS for delayed death inhibitors of the malarial parasite plastid, 48 hour incubation; P. falciparum luciferase growth in erythrocytes, 48 h; Potency, µM (highest dose often 28.7 µM), for the others: at the top dose activity change, negative = inhibition, actives largely listed as inhibitors; actives 5.9% (n = 310,000); note: potency is the fitted concentration of half-maximal effect; % is set by controls: 0 for no effect and ±100 for the full control effect
#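 Cell-based growth assay: transgenic P. falciparum expressing firefly luciferase, cultured in red cells within RPMI 1640 containing 0.5% w/v Albumax, 24 mM bicarbonate and gentamycin. A drop in luciferase activity indicates inhibition.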
# Pf growth 96h = Primary qHTS for delayed death inhibitors of the malarial parasite plastid, 96 hour incubation | P. falciparum luciferase reporter growth, 96 h | Potency, µM (highest dose often 28.7 µM), inactives show at the highest dose activity change, negative = inhibition, hits mostly inhibitors | actives 6.9% (n = 320,000) | AID 504834, 2011; note: potency is the fitted concentration of half-maximal effect; % is set by controls: 0 for no effect and ±100 for the full control effect
#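 Plates of compound plus infected erythrocytes (2% hematocrit, 0.05% parasitemia final) incubate 96 hours, 37 C, 5% CO2. Detection reagent added; reduced luminescence from the parasites' luciferase reporter flags inhibition.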
# CHX counter = Cycloheximide Counterscreen for Small Molecule Inhibitors of Shiga Toxin | cell reporter, cycloheximide protein synthesis inhibition counterscreen | max response, % | actives 12% (n = 300,000) | AID 2314, 2010; in the data active = max response mostly above about 13%, no sharp cut-off; inactive = mostly below about 14%; note: read at 38.3 µM for the half of the compounds with a filed dose; 0% is about no effect
# HCV inh = qHTS Assay for Inhibitors of Hepatitis C Virus (HCV). Huh7.5.1 HCVcc-Cre infection, luciferase reporter, 44 h. Potency, µM (doses to about 41.8 µM), for the others: at the top dose activity change, negative = inhibition, hits mostly inhibitors. actives 3.4% (n = 340,000); note: potency is the fitted concentration of half-maximal effect; % is set by controls: 0 for no effect and ±100 for the full control effect
#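 Reporter virus HCVcc-Cre (~0.5 moi) infects cells exposed to compound; seeding density 1,000 cells/well with 4 h settling beforehand. Luminescence, 15 sec read, taken 44 h post-infection following a 15 min RT substrate incubation.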
# HCMV antiviral = qHTS Assay for inhibitors of the human cytomegalovirus (HCMV); HFF cells, HCMV-luciferase reporter, 72 h; active compounds read low; activity change, negative = inhibition, % at 57.5 µM; actives 4.5% (n = 410,000); AID 1259415, 2018; in the data active = activity change below about -60%; inconclusive = no clear call, values can overlap the other calls; inactive = above about -39%; note: % is set by controls: 0 for no effect and ±100 for the full control effect
#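 Cell-based, HFFs, 1000 cells/well, 16 h 37C; cpds in DMSO + HCMV-luc, MOI 1 PFU/cell; 72 h 37C; OneGlo luminescence after 5 min RT; norm. to buffer vs Salinomycin 10uM.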
# Shiga toxin inh = A qHTS for Small Molecule Inhibitors of Shiga Toxin. actives 9.2% (n = 290,000). AID 2315, 2010. Vero cells, Shiga toxin protein synthesis inhibition reporter. inhibition, % at 38.7 µM; in the data active = inhibition mostly above about 28%, no sharp cut-off; inactive = mostly below about 43%; note: 0% is about no effect
# * hit, by the source's call; ? = inconclusive; / = no result given; + = active, no number; [ ] = remark or other dose. Most compounds without a hit are left out; they make up all but 21% or so of the library. Unless noted, calls come from the whole dose curve; as a rule, active = well fitted inhibition curve with a large enough effect; inconclusive = small, poorly fitted or top-dose-only effect, or another doubt; inactive = no such curve, though single readings can be large or run the other way.
SMILES,Pf growth 48h,Pf growth 96h,CHX counter,HCV inh,HCMV antiviral,Shiga toxin inh
CCOc1cccc(/C=N/N=C/c2cccc(OCC)c2O)c1O,0%,-2%,15,8%,25,70
O=C(C1=C(c2ccccc2)C(=O)c2ccccc2C1=O)c1ccccc1,1.5µM*,28%,20,10µM*,-99*,34
CCOC(=O)c1cc(-c2ccccc2)nc2nc(N(CC)CC)sc12,9.3µM*,12µM*,-1,14µM*,-90*,3
COc1ccc(C(=O)Nc2cccc(-c3csc(C)n3)c2)cc1S(=O)(=O)N1CCCC1,12µM*,13µM*,/,?,-12,/
Cc1cccc(NC(=O)CSc2nnc(NC(=O)c3ccco3)s2)c1,56%,125%,26,0%,9,43*
O=S(=O)(c1ccc(Br)cc1)N1CCC2(CC1)OCCO2,-5%,-21%,-1,16%,-10,-3
CCC(OC(=O)c1cccs1)C(=O)NCc1ccco1 (stereo not drawn),-5%,/,3,18%,41,2
Cc1ccc(NC(=O)CSc2cn(CC(=O)N3CCOCC3)c3ccccc23)cc1Cl,/,/,/,/,-34,/
COc1ccc(C(NC(=O)C(C)C)c2ccc3cccnc3c2O)cc1 (stereo not drawn),?,?,1,2µM*,-99*,-1
NNc1nc2ccccc2c(=O)n1Cc1ccccc1,59%,?,29*,6%,-3,43*
CCOc1ccc(OCCSc2nc(-c3ccccc3)cc(=O)[nH]2)cc1,-3%,55%,-1,6%,-104*,-15
CCc1ccc(N2CCn3c2nc2c3c(=O)n(C/C=C/c3ccccc3)c(=O)n2C)cc1,/,/,/,/,13,/
Cn1c(=O)c(C(=O)CN2CCc3ccccc32)c(N)n(Cc2ccccc2)c1=O,12µM*,8.3µM*,-1,-28%,17,-10
O=C(COC(=O)Cc1c(Cl)cccc1Cl)Nc1ccccc1-c1ccccc1,-7%,-12%,6,?,12,-13
O=C(Nc1nnc(S(=O)(=O)N2CCN(c3ccc(F)cc3)CC2)s1)c1ccc(Cl)cc1,/,/,/,/,12,/
CN(C)S(=O)(=O)Oc1cc(Cl)ccc1C(=O)Nc1ccc(F)cc1F,?,?,35*,-26%,-40,42
CCCSc1nnc(NC(=O)Nc2ccccc2OC)s1,18%,19%,34*,-4%,-40,96*
O=C(NCc1ccco1)c1ccc2c(c1)N(Cc1ccccc1)C(=O)c1ccccc1S2,/,/,/,/,-35,/
COc1ccc(Cl)cc1S(=O)(=O)N1CCCC(C(=O)N2CCOCC2)C1 (stereo not drawn),3%,?,-7,-8%,6,-10
O=C(O)c1cccc(Nc2nc(-c3cc4ccccc4oc3=O)cs2)c1,21%,54%,41*,19%,-38,74*
Cc1c2cnn(CC(=O)NCc3ccc(F)cc3)c(=O)c2c(C)n1Cc1cccc(Cl)c1,/,/,/,/,-18,/
COc1ccc(OCCNc2cc(N3CCOCC3)ccc2[N+](=O)[O-])cc1,-15%,?,13,?,-3,-12
Cc1cc(O)cc2c1C(=O)/C(=C/c1ccco1)O2,32%,105%,51*,13%,70,66*
Clc1ccccn1,25%,?,/,?,39,/
N/C(=N\OCC(=O)Nc1ccccc1)c1nonc1N,0%,59%,12,-4%,-40,3
SMILES,Pf growth 48h,Pf growth 96h,CHX counter,HCV inh,HCMV antiviral,Shiga toxin inh
COCCNC(=O)CSc1nc2ccc(N3CCOCC3)cc2c(=O)n1CCc1ccccc1,0%,-25%,14*,9%,12,+
COc1ccc(CNC(=O)Cn2c(=O)c3cccn3c3cccnc32)cc1,/,/,/,/,-22,/
CCC(C)c1ccc(NC(=O)c2cccnc2)cc1 (stereo not drawn),-27%,5%,43*,?,11,59*
COc1ccc([C@H]2C[C@H](n3cc(C4CC4)nn3)[C@@H](O)CN2C(=O)C2CCCCC2)cc1,/,/,/,/,-28,/
CCC(=O)N(C)C[C@@H]1Oc2ncc(Br)cc2C(=O)N([C@H](C)CO)C[C@H]1C,/,/,/,/,23,/
CC(=NNc1ccc2ccccc2n1)c1ccccc1O,/,/,/,?,-61*,/
O=C(NC(=O)c1ccccc1)Nc1ccc(Cl)cn1,267%,13%,52*,13%,57,145*
Cc1csc2nc(CSc3nc4ccccc4o3)cn12,0%,-27%,53*,2%,102,71*
COc1ccc(NC(=O)COC(=O)c2ccc3c(c2)OCCO3)cc1OC,5%,-17%,/,?,-18,/
Cc1cccc(/C=C/C(=O)c2ccc(N3CCOCC3)cc2)c1,-3%,-55%,14*,8%,-29,45*
CC(C)OCCCNC(=O)CSc1c2c(nc3ccc(Cl)cc13)CCCC2,/,/,/,/,32,/
C[C@H](CO)N1C[C@H](C)[C@H](CN(C)C(=O)NC2CCCCC2)OCc2cnnn2CCCC1=O,/,/,/,/,-7,/
Cc1cccc(NC(=O)c2cc3c(s2)-c2c(C)cccc2OC3)n1,39%,64%,10*,?,?,16
Cc1nc(SCc2nc3ccc(Br)cc3[nH]2)c2oc3ccccc3c2n1,/,/,/,/,88,/
Clc1cccc(CN2C3=NCCCN3c3ccccc32)c1,-17%,?,-3,?,-33,1
CC(=O)OC1CC(C)N(C(=O)c2ccccc2)c2ccc(C)cc21 (stereo not drawn),59%,/,1,-15%,13,-10
CC1CCC(NC(=S)NCCN(C)C)CC1 (stereo not drawn),72%,38%[5.75 µM],23*,-7%,-16,45*
O=c1[nH]c2ccccc2nc1/C=C(\O)C1CC1,32%,?,3,13%,-34,-5
COC(=O)c1sccc1-c1ccc(C(N)=O)o1,-4%,5%,-3,/,/,10
COC(=O)c1ccc(C2C(C(=O)c3ccco3)=C(O)C(=O)N2CC2CCCO2)cc1 (stereo not drawn),25%,15%,2,11%,9,-2
CSc1cccc(NC(=O)CCc2ccccc2)c1,10%,27%,18*,-8%,-4,50*
